Source: PubChem BioAssay AID1159580 (chemical genetic matrix, 2015)
The campaign covered roughly 5,500 compounds. About 2,000 (36%) were called active. Not shown: some 18% with an inconclusive outcome. Rule as the data show it: active = normalized growth mostly below about 0.91 (no sharp cut-off); inconclusive = no clear call, values can overlap the other calls; inactive = mostly above about 0.92. The list shows a part of the results.

Test: chemical genetic growth profiling, strain panel (AID 1159580);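 also: tested at 20 µM; growth read once vehicle control cultures reached saturation at 30 °C; 1 = growth at the plate median or of vehicle wells; lower values mean less growth of the strain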
Settings: growth OD
[1] = S. cerevisiae deletion strains, locus YAL040C, strain CLN3, active compounds read low
[2] = S. cerevisiae deletion strains, locus YCL061C, strain MRC1 (second series), active compounds read low
[3] = S. cerevisiae deletion strains, locus YDR363W, strain ESC2, active compounds read low
[4] = S. cerevisiae deletion strains, locus YER002W, strain NOP16, active compounds read low
[5] = S. cerevisiae deletion strains, locus YJR075W, strain HOC1, active compounds read low
[6] = S. cerevisiae deletion strains, locus YMR263W, strain SAP30, active compounds read low
[7] = S. cerevisiae deletion strains, locus YMR307W, strain GAS1, active compounds read low
[8] = S. cerevisiae deletion strains, locus YNL175C, strain NOP13, active compounds read low
[9] = S. cerevisiae deletion strains, locus YNL197C, strain WHI3, active compounds read low
[10] = S. cerevisiae deletion strains, locus YNL224C, strain SQS1, active compounds read low
[11] = S. cerevisiae deletion strains, locus YNL322C, strain KRE1, active compounds read low
[12] = S. cerevisiae deletion strains, locus YOR083W, strain WHI5 (second series), active compounds read low
[13] = S. cerevisiae deletion strains, locus YPL055C, strain LGE1, active compounds read low
[14] = S. cerevisiae deletion strains, locus YPL241C, strain CIN2, active compounds read low
[15] = S. cerevisiae deletion strains, locus YAL013W, strain DEP1, active compounds read low
[16] = S. cerevisiae deletion strains, locus YGR078C, strain PAC10, active compounds read low
[17] = S. cerevisiae deletion strains, locus YNL153C, strain GIM3, active compounds read low
[18] = S. cerevisiae deletion strains, locus YDL101C, strain DUN1, active compounds read low
[19] = S. cerevisiae deletion strains, locus YHR030C, strain SLT2, active compounds read low
[20] = S. cerevisiae deletion strains, locus YAR019C, strain CDC15, active compounds read low
[21] = S. cerevisiae deletion strains, locus YBL105C, strain PKC1, active compounds read low
[22] = S. cerevisiae deletion strains, locus YBR135W, strain CKS1, active compounds read low
[23] = S. cerevisiae deletion strains, locus YBR136W, strain MEC1, active compounds read low
[24] = S. cerevisiae deletion strains, locus YBR160W, strain CDC28, active compounds read low
[25] = S. cerevisiae deletion strains, locus YDL017W, strain CDC7, active compounds read low
[26] = S. cerevisiae deletion strains, locus YDL028C, strain MPS1, active compounds read low
[27] = S. cerevisiae deletion strains, locus YDL108W, strain KIN28, active compounds read low
[28] = S. cerevisiae deletion strains, locus YDL132W, strain cdc53, active compounds read low
[29] = S. cerevisiae deletion strains, locus YDL214C, strain PRR2, active compounds read low
[30] = S. cerevisiae deletion strains, locus YDR052C, strain DBF4, active compounds read low
[31] = S. cerevisiae deletion strains, locus YDR054C, strain cdc34, active compounds read low
[32] = S. cerevisiae deletion strains, locus YDR226W, strain ADK1, active compounds read low
[33] = S. cerevisiae deletion strains, locus YDR477W, strain SNF1, active compounds read low
[34] = S. cerevisiae deletion strains, locus YER123W, strain YCK3, active compounds read low
[35] = S. cerevisiae deletion strains, locus YER133W, strain GLC7, active compounds read low
[36] = S. cerevisiae deletion strains, locus YFL009W, strain cdc4, active compounds read low
[37] = S. cerevisiae deletion strains, locus YFL029C, strain CAK1, active compounds read low
[38] = S. cerevisiae deletion strains, locus YFR003C, strain YPI1, active compounds read low
[39] = S. cerevisiae deletion strains, locus YFR019W, strain FAB1, active compounds read low
[40] = S. cerevisiae deletion strains, locus YFR028C, strain CDC14, active compounds read low
[41] = S. cerevisiae deletion strains, locus YGR040W, strain KSS1, active compounds read low
[42] = S. cerevisiae deletion strains, locus YGR052W, strain FMP48, active compounds read low
[43] = S. cerevisiae deletion strains, locus YGR092W, strain DBF2, active compounds read low
[44] = S. cerevisiae deletion strains, locus YHR079C, strain IRE1, active compounds read low
[45] = S. cerevisiae deletion strains, locus YHR082C, strain KSP1, active compounds read low
[46] = S. cerevisiae deletion strains, locus YHR205W, strain SCH9, active compounds read low
[47] = S. cerevisiae deletion strains, locus YIL147C, strain SLN1, active compounds read low
[48] = S. cerevisiae deletion strains, locus YJL095W, strain BCK1, active compounds read low
[49] = S. cerevisiae deletion strains, locus YJL128C, strain PBS2, active compounds read low
[50] = S. cerevisiae deletion strains, locus YJL157C, strain FAR1, active compounds read low
[51] = S. cerevisiae deletion strains, locus YJR016C, strain ILV3, active compounds read low
[52] = S. cerevisiae deletion strains, locus YJR066W, strain TOR1 (second series), active compounds read low
[53] = S. cerevisiae deletion strains, locus YJR066W, strain TOR1, active compounds read low
[54] = S. cerevisiae deletion strains, locus YKL048C, strain ELM1, active compounds read low
[55] = S. cerevisiae deletion strains, locus YKL067W, strain YNK1, active compounds read low
[56] = S. cerevisiae deletion strains, locus YKL101W, strain HSL1, active compounds read low
[57] = S. cerevisiae deletion strains, locus YKL193C, strain SDS22, active compounds read low
[58] = S. cerevisiae deletion strains, locus YKL203C, strain TOR2, active compounds read low
[59] = S. cerevisiae deletion strains, locus YLR113W, strain HOG1, active compounds read low
[60] = S. cerevisiae deletion strains, locus YLR133W, strain CKI1, active compounds read low
[61] = S. cerevisiae deletion strains, locus YLR403W, strain SFP1, active compounds read low
[62] = S. cerevisiae deletion strains, locus YML070W, strain DAK1, active compounds read low
[63] = S. cerevisiae deletion strains, locus YMR001C, strain CDC5, active compounds read low
[64] = S. cerevisiae deletion strains, locus YMR205C, strain PFK2 (second series), active compounds read low
[65] = S. cerevisiae deletion strains, locus YMR277W, strain FCP1, active compounds read low
[66] = S. cerevisiae deletion strains, locus YNL006W, strain LST8, active compounds read low
[67] = S. cerevisiae deletion strains, locus YNL020C, strain ARK1, active compounds read low
[68] = S. cerevisiae deletion strains, locus YNL161W, strain CBK1, active compounds read low
[69] = S. cerevisiae deletion strains, locus YNL183C, strain NPR1, active compounds read low
[70] = S. cerevisiae deletion strains, locus YNL207W, strain RIO2, active compounds read low
[71] = S. cerevisiae deletion strains, locus YNL222W, strain SSU72, active compounds read low
[72] = S. cerevisiae deletion strains, locus YNL307C, strain MCK1 (second series), active compounds read low
[73] = S. cerevisiae deletion strains, locus YOL078W, strain AVO1, active compounds read low
[74] = S. cerevisiae deletion strains, locus YOL136C, strain PFK27, active compounds read low
[75] = S. cerevisiae deletion strains, locus YOR061W, strain CKA2, active compounds read low
[76] = S. cerevisiae deletion strains, locus YOR119C, strain RIO1, active compounds read low
[77] = S. cerevisiae deletion strains, locus YOR231W, strain MKK1, active compounds read low
[78] = S. cerevisiae deletion strains, locus YOR329C, strain SCD5, active compounds read low
[79] = S. cerevisiae deletion strains, locus YPL031C, strain PHO85, active compounds read low
[80] = S. cerevisiae deletion strains, locus YPL153C, strain RAD53, active compounds read low
[81] = S. cerevisiae deletion strains, locus YPL204W, strain HRR25, active compounds read low
[82] = S. cerevisiae deletion strains, locus YPL209C, strain IPL1, active compounds read low
[83] = S. cerevisiae deletion strains, locus YPL256C, strain CLN2, active compounds read low
[84] = S. cerevisiae deletion strains, locus YPR025C, strain CCL1, active compounds read low
[85] = S. cerevisiae deletion strains, locus YPR106W, strain ISR1, active compounds read low
[86] = S. cerevisiae deletion strains, locus YPR111W, strain DBF20, active compounds read low
[87] = S. cerevisiae deletion strains, strain NNK1, active compounds read low
[88] = S. cerevisiae deletion strains, strain TSCII, active compounds read low

Measured: normalized growth

COc1ccc2c(c1)[C@@]13CCCC[C@H]1[C@@H](C2)NCC3
inactive: [1] 0.998 | [2] 0.997 | [3] 0.951 | [4] 1.02 | [5] 0.988 | [6] 0.992 | [7] 0.973 | [8] 0.996 | [9] 1.03 | [10] 1.01 | [11] 0.991 | [12] 1 | [13] 0.983 | [14] 1

OCC1NCC(O)C(O)C1O (stereo not drawn)
inactive: [15] 1.02 | [1] 1.02 | [2] 1.01 | [3] 1.04 | [4] 1.01 | [16] 1 | [6] 1.01 | [7] 1.01 | S. cerevisiae deletion strains, locus YNL128W, strain TEP1, active compounds read low 1.02 | [17] 1.02 | [8] 1.02 | [9] 1.01 | [10] 0.998 | [12] 1

Cc1c(-c2ccnc(N)n2)nnn1-c1ccc(Cl)cc1Cl
inactive: [15] 1 | S. cerevisiae deletion strains, locus YBR229C, strain ROT2, active compounds read low 0.974 | [18] 0.981 | S. cerevisiae deletion strains, locus YDR150W, strain NUM1, active compounds read low 1.03 | S. cerevisiae deletion strains, locus YEL061C, strain CIN8, active compounds read low 0.959 | [16] 0.985 | [19] 0.732 | S. cerevisiae deletion strains, locus YHR087W, strain rtc3, active compounds read low 0.959 | S. cerevisiae deletion strains, locus YJL187C, strain SWE1, active compounds read low 1.01 | S. cerevisiae deletion strains, locus YJR043C, strain POL32, active compounds read low 1.01 | [5] 0.967 | S. cerevisiae deletion strains, locus YKL190W, strain CNB1, active compounds read low 1.01 | S. cerevisiae deletion strains, locus YLR039C, strain RIC1, active compounds read low 0.936 | S. cerevisiae deletion strains, locus YLR058C, strain SHM2 (second series), active compounds read low 0.989 | S. cerevisiae deletion strains, locus YLR085C, strain ARP6, active compounds read low 0.885 | S. cerevisiae deletion strains, locus YLR262C, strain YPT6, active compounds read low 0.932 | S. cerevisiae deletion strains, locus YML094W, strain GIM5, active compounds read low 0.988 | S. cerevisiae deletion strains, locus YMR219W, strain ESC1, active compounds read low 1 | [6] 0.98 | [17] 0.991 | S. cerevisiae deletion strains, locus YNL298W, strain CLA4 (second series), active compounds read low 0.973 | [11] 1.01 | S. cerevisiae deletion strains, locus YNR030W, strain Alg12, active compounds read low 0.975 | S. cerevisiae deletion strains, locus YOL006C, strain TOP1, active compounds read low 0.921 | [13] 1.08 | [14] 0.957 | S. cerevisiae deletion strains, locus YPR135W, strain CTF4, active compounds read low 0.687 | S. cerevisiae strains, strain wild type, active compounds read low 0.992

O=C1CSC(c2cccnc2)N1c1ccc(Cl)cc1Cl (stereo not drawn)
inactive: [20] 0.986 | [21] 0.996 | [22] 0.994 | [23] 0.99 | [24] 0.994 | [25] 0.992 | [26] 0.992 | [18] 1 | [27] 0.985 | [28] 0.993 | [29] 0.931 | [30] 0.997 | [31] 0.987 | [32] 0.989 | [33] 0.919 | [34] 0.823 | [35] 0.897 | [36] 1 | [37] 0.98 | [38] 0.99 | [39] 0.796 | [40] 0.993 | [41] 0.93 | [42] 0.902 | [43] 0.972 | [19] 0.958 | [44] 0.964 | [45] 0.932 | [46] 0.98 | [47] 0.998 | [48] 0.906 | [49] 0.993 | [50] 0.948 | [51] 0.993 | [52] 0.893 | [53] 0.837 | [54] 1.01 | [55] 0.944 | [56] 0.993 | [57] 0.989 | [58] 0.945 | [59] 0.913 | [60] 0.962 | [61] 0.937 | [62] 0.939 | [63] 0.991 | [64] 0.968 | [65] 0.992 | [66] 0.986 | [67] 0.974 | [68] 0.985 | [69] 0.912 | [70] 0.998 | [71] 0.99 | [72] 0.952 | [73] 0.994 | [74] 0.919 | [75] 0.939 | [76] 0.919 | [77] 0.937 | [78] 0.99 | [79] 0.928 | [80] 0.933 | [81] 0.92 | [82] 0.989 | [83] 0.88 | [84] 0.984 | [85] 1.01 | [86] 1 | [87] 0.998 | [88] 0.989

O=c1c(Cl)c(-n2cccn2)cnn1-c1ccc(Cl)cc1Cl
inactive: [20] 0.93 | [21] 0.948 | [22] 0.943 | [23] 0.949 | [24] 0.96 | [25] 0.95 | [26] 0.954 | [18] 0.985 | [27] 0.962 | [28] 0.95 | [29] 0.906 | [30] 0.93 | [31] 0.913 | [32] 0.974 | [33] 0.893 | [34] 0.722 | [35] 0.909 | [36] 0.955 | [37] 0.916 | [38] 0.953 | [39] 0.956 | [40] 0.965 | [41] 0.883 | [42] 0.902 | [43] 0.539 | [44] 0.768 | [45] 0.988 | [46] 1.02 | [47] 0.955 | [48] 0.823 | [49] 0.94 | [50] 0.864 | [51] 0.932 | [52] 0.726 | [53] 0.901 | [54] 0.979 | [55] 0.903 | [56] 0.951 | [57] 0.936 | [58] 0.909 | [60] 0.943 | [61] 0.92 | [62] 0.917 | [63] 0.917 | [64] 0.926 | [65] 0.941 | [66] 0.934 | [67] 0.914 | [68] 0.931 | [69] 0.857 | [70] 0.968 | [71] 0.949 | [72] 0.901 | [73] 0.928 | [74] 0.951 | [75] 0.93 | [76] 0.947 | [77] 0.842 | [78] 0.943 | [79] 0.862 | [80] 0.84 | [81] 0.903 | [82] 0.954 | [84] 0.947 | [85] 0.986 | [86] 0.981 | [87] 0.97 | [88] 0.908
active: [19] 0.71 | [59] 0.691 | [83] 0.831
